Lassa entry inh – inhibitors of Lassa virus binding or cell entry | Potency, µM (series often up to 37.9 µM), usual class: inhibitors | AID 540256 | 300,000 tested, 1.2% active | Lassa virus pseudotype entry inhibition, cell reporter; calls by dose curve; tested in HEK293 cells; note: nearly all actives have a fitted effect of over 50% in size
HCMV inh – human cytomegalovirus inhibition; HFF cells, HCMV-luciferase reporter, 72 h; hits give low values; activity change, negative = inhibition, % at 57.5 µM; 410,000 tested, 4.5% active; AID 1259415; in the data active = activity change below about -60%; inconclusive = no clear call, values can overlap the other calls; inactive = above about -39%
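Two-dose cell screen: HFF monolayers treated with compounds and infected with luciferase-expressing HCMV at 1 PFU/cell, 72 h at 37C, then lysed for luciferase measurement.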
Pf growth 96h – P. falciparum growth inhibition at 96 hours. AID 504834. 320,000 tested, 6.9% active. P. falciparum luciferase reporter growth, 96 h. Potency, µM (doses to about 28.7 µM), most hits filed as inhibitors
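P. falciparum expressing integrated firefly luciferase grown in erythrocytes (2% hematocrit, 0.05% parasitemia final) with compounds for 96 hours at 37 C, 5% CO2. Growth inhibition read as loss of luminescence after adding luciferase detection reagent.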
HCV inh – inhibitors of hepatitis C virus infection; 340,000 tested, 3.4% active; Potency, µM (top dose mostly 41.8 µM), most hits filed as inhibitors; Huh7.5.1 HCVcc-Cre infection, luciferase reporter, 44 h; AID 651820
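A cell-based infection assay in which seeded cells (1,000 per well) receive test compound after 4 h, are inoculated with HCVcc-Cre at approximately 0.5 moi, and are incubated 44 h before luminescence detection.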
Marburg entry inh – Marburg virus entry inhibition; Marburg virus pseudotyped entry inhibition, cell reporter; Potency, µM (titrated, usually from 37.8 µM), usual class: inhibitors; 300,000 tested, 1.8% active; AID 540276; calls by dose curve; tested in HEK293 cells
Pf growth 48h – inhibits P. falciparum growth in the first generation, 48 h; P. falciparum luciferase growth in erythrocytes, 48 h; Potency, µM (series often up to 28.7 µM), hits mostly inhibitors; 310,000 tested, 5.9% active
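A one-generation exposure of luciferase-tagged malaria parasites in RPMI 1640/Albumax erythrocyte culture, 37 C and 5% CO2. Inhibition is inferred from decreased luminescence after adding detection reagent.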
Of the large screens only hits and unclear results are named; the others gave an inactive call; ! = not confirmed by another sample. In the library only some 14% were active in any assay of this set; here they are far more common. Unless noted, calls come from the whole dose curve; as a rule, active = well fitted inhibition curve with a large enough effect; inconclusive = small, poorly fitted or top-dose-only effect, or another doubt; inactive = no such curve, though single readings can be large or run the other way.

CCCNC(=O)c1c(N)n(-c2ccc3c(c2)OCO3)c2nc3ccccc3nc12	Pf growth 96h 4.15µM, Pf growth 48h 8.28µM
CCOc1ccc2oc(C(=O)OCC(=O)N3C(C)CCCC3C)c(C)c2c1 (stereo not drawn)	Pf growth 96h inconclusive, HCV inh 13µM, Pf growth 48h inconclusive (no result: Lassa entry inh, Marburg entry inh)
CCCCCCCCCCOC(=O)Cn1c(COc2cccc(C)c2)[n+](C)c2ccccc21	Pf growth 96h 5.2µM, HCV inh inconclusive, Marburg entry inh inconclusive, Pf growth 48h inconclusive
O=C(c1ccc(CS(=O)c2ccccc2Cl)o1)N1CCCCCC1 (stereo not drawn)	none (no result: Lassa entry inh, Marburg entry inh)
COC(=O)c1sccc1NC(=O)CC1C(=O)NCCN1C(=O)c1ccc(C)c(C)c1 (stereo not drawn)	none
CS(=O)(=O)c1ccccc1-c1nnc(NC(=O)c2ccc3c(c2)OCCO3)o1	none (no result: Pf growth 96h, HCV inh, Marburg entry inh, Pf growth 48h)
CCOC(=O)C1(Cc2ccccc2)CCN(Cc2cccc(OC)c2O)CC1	Pf growth 96h 10.4µM, HCV inh inconclusive, Marburg entry inh inconclusive, Pf growth 48h inconclusive (no result: Lassa entry inh)
Cc1c(Cl)cccc1N=C1NC(=O)CS1	none (no result: Lassa entry inh, Pf growth 96h, HCV inh, Marburg entry inh, Pf growth 48h)
O=C(COc1ccccc1)NCC1CCCO1 (stereo not drawn)	none
O=C(O)c1cccc(-n2sc3ccccc3c2=O)c1	HCMV inh -61.2, Pf growth 96h inconclusive (no result: Lassa entry inh, Marburg entry inh)
COc1cccc2c1C(=O)c1c(O)c3c(c(O)c1C2=O)C[C@@](O)(C(=O)CO)C[C@@H]3O[C@H]1C[C@H](N)[C@H](O)[C@H](C)O1	Lassa entry inh 0.37µM, HCMV inh -98, Pf growth 96h 0.093µM, Marburg entry inh 0.73µM, Pf growth 48h 0.15µM
Cc1ccc(-c2nc(CSCC(=O)NCCCN3CCOCC3)c(C)o2)cc1	Lassa entry inh inconclusive (no result: Pf growth 96h)
COCCC1CCCCN1C(=O)c1cc(COc2ccc(-n3cncn3)cc2)on1 (stereo not drawn)	Lassa entry inh inconclusive, HCMV inh -74.0, Pf growth 96h inconclusive, HCV inh 10µM, Marburg entry inh inconclusive
O=C(Nc1cccc(F)c1)c1ccc(CSc2ccccc2)o1	Lassa entry inh 5.17µM, Marburg entry inh 7.31µM
CCOC(=O)c1cccc(NC(=O)CCCn2nc(C)c3c(C)n(-c4ccccc4)nc3c2=O)c1	none (no result: Pf growth 96h, HCV inh, Marburg entry inh, Pf growth 48h)
CC1CC1c1ccc(/C=C(\C#N)C(=O)Nc2cc(Cl)ccc2Cl)o1 (stereo not drawn)	Pf growth 96h inconclusive, HCV inh inconclusive, Marburg entry inh inconclusive
CCN(CC)C(=O)CSc1nc2ccc(NC(=O)CSc3nccn3C)cc2s1	Pf growth 96h inconclusive, HCV inh inconclusive, Marburg entry inh inconclusive, Pf growth 48h 8.3µM
COc1cccc(C(=O)Nc2cccc(-c3cn4ccsc4n3)c2)c1OC	none (no result: Pf growth 96h, HCV inh, Marburg entry inh, Pf growth 48h)
O=C1C=C(N2CCOCC2)c2ccccc2C1=O	Lassa entry inh inconclusive, HCMV inh -97, HCV inh inconclusive, Marburg entry inh 2.5µM, Pf growth 48h inconclusive
COCCNc1nc2c(c(=O)n(C)c(=O)n2C)n1Cc1cccc(C)c1	HCV inh 10µM, Marburg entry inh inconclusive
CCn1c(=O)n(CC)c2cc(N3CCCC3)c(NC(=O)c3ccccc3)cc21	Lassa entry inh inconclusive, Pf growth 96h inconclusive, HCV inh inconclusive, Marburg entry inh inconclusive
CN(C)S(=O)(=O)N1CCN(CC(=O)Nc2ccc(Br)cc2)CC1	Pf growth 96h 5.2µM (no result: Lassa entry inh, Marburg entry inh)
Cc1cccnc1CNC(=O)C1(C)CCCN1CC(C)C (stereo not drawn)	none (no result: Lassa entry inh, Pf growth 96h, HCV inh, Marburg entry inh, Pf growth 48h)
O=C(NC1CCC1)O[C@H]1CC[C@@]23CCCN2C(=O)CCC[C@H]3[C@H]1Cc1ccccc1	none (no result: Lassa entry inh, Pf growth 96h, HCV inh, Marburg entry inh, Pf growth 48h)
O=C(COc1ccccc1)N1CCN(CC(O)COc2ccccc2)CC1 (stereo not drawn)	Pf growth 96h 15µM
CCOC(=O)c1c(N)n(-c2cccc(OC)c2)c2nc3ccccc3nc12	none (no result: Pf growth 96h, HCV inh, Marburg entry inh, Pf growth 48h)
COc1ccc(NC2=Nc3ccccc3N3C2=Nc2c(c(C)nn2-c2ccc(C)cc2)C3c2cccnc2)cc1 (stereo not drawn)	Lassa entry inh inconclusive, Pf growth 96h 2.08µM, HCV inh inconclusive (no result: Pf growth 48h)
NC(=O)c1ccc(NC(=O)COC(=O)C2(c3ccccc3F)CCCC2)cc1	none (no result: Lassa entry inh, Marburg entry inh)
NC(=O)CC(NC(=O)Cc1ccc(Br)cc1)c1ccc(N2CCN(c3ccccn3)CC2)c([N+](=O)[O-])c1 (stereo not drawn)	Pf growth 96h inconclusive, HCV inh inconclusive (no result: Lassa entry inh, Marburg entry inh)
CN(C)c1ccc(CNC(=O)CN2CCSc3ccc(S(=O)(=O)N(C)C)cc32)cc1	none (no result: Pf growth 96h, HCV inh, Marburg entry inh, Pf growth 48h)
CC(=O)Cn1cnc2c(cnn2-c2ccc(F)cc2)c1=O	none (no result: Lassa entry inh, Pf growth 96h, HCV inh, Marburg entry inh, Pf growth 48h)

Assay outcomes (PubChem)
